Compound activity from PubChem.
Pol kappa inh-1: qHTS for Inhibitors of Polymerase Kappa; DNA polymerase kappa (Homo sapiens), Q9UBT6; purified Pol kappa, fluorescent DNA synthesis assay, 10 min; Potency, µM (doses to about 107 µM), for inactives: top-dose activity, negative = inhibition, most hits filed as inhibitors; actives 0.53% (n = 400,000); AID 588579, 2011; note: potency is the fitted concentration of half-maximal effect; % is set by controls: 0 for no effect and ±100 for the full control effect
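Enzyme at 10 nM met test compounds for 15 min at room temperature. Substrate addition (50 nM final) began the reaction, which was monitored by fluorescence at 0 and 10 min.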
POLI inh: qHTS for Inhibitors of Polymerase Iota; DNA polymerase iota (Homo sapiens), Q9UNA4; Pol iota fluorescent replication assay, 10 min; Potency, µM (doses to about 115 µM), inactives show at the top dose activity, negative = inhibition, actives largely listed as inhibitors; actives 1% (n = 390,000); AID 588590, 2011; note: potency is the fitted concentration of half-maximal effect
Target sequence (Q9UNA4 whole entry, looked up): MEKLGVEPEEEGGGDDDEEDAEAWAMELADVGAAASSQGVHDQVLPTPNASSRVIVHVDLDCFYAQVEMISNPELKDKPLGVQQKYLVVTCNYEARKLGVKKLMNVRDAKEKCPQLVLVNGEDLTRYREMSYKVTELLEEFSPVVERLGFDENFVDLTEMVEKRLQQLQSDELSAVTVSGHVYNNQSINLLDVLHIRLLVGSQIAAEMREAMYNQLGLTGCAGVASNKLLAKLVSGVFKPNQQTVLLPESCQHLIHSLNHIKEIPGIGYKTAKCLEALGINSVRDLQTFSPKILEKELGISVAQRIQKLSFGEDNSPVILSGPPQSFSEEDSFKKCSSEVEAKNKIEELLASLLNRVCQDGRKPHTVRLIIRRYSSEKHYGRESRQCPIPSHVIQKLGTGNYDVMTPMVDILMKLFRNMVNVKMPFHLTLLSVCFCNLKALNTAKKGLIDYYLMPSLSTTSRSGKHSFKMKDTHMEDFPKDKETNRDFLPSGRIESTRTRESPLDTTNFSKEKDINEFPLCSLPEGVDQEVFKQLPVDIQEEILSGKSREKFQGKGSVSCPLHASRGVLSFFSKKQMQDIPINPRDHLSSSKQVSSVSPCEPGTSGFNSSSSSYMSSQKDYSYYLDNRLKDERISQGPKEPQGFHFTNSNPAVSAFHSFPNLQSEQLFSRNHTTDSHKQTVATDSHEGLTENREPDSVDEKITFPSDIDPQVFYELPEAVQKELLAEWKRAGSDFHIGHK
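Fluorescent replication assay read twice, at 0 min and 10 min after adding 50 nM (final) substrate. Enzyme (10 nM) and compounds were first incubated 15 min at room temperature; enzyme-free buffer wells were negative controls.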
POLB inh: qHTS Assay for Inhibitors of DNA Polymerase Beta; P06746; Pol beta primer extension/strand displacement, fluorescence kinetic; Potency, µM (titrated, usually from 114 µM), for the others: top-dose activity change, negative = inhibition, usual class: inhibitors; actives 1.3% (n = 340,000); AID 485314, 2010; note: potency is the fitted concentration of half-maximal effect; % is set by controls: 0 for no effect and ±100 for the full control effect
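Curves were derived by four-parameter Hill fits of normalized qHTS data. The kinetic fluorescent primer-extension read was taken at 0 and 10 min after 50 nM substrate, following a 15 min room-temperature preincubation of 10 nM enzyme with compounds.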
Pol eta inh-1: qHTS for Inhibitors of Polymerase Eta; recombinant Pol eta, fluorescent DNA replication assay; Potency, µM (titrated, usually from 114 µM), for the others: at the highest dose activity change, negative = inhibition, most hits filed as inhibitors; actives 1.2% (n = 390,000); AID 588591, 2011; note: potency is the fitted concentration of half-maximal effect; % is set by controls: 0 for no effect and ±100 for the full control effect
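Pol eta at 10 nM preincubated with compounds 15 min at room temperature; reaction started with fluorescent substrate (50 nM final) and read kinetically at 0 and 10 min.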
Tb PGK inh: qHTS Assay to Find Inhibitors of Phosphoglycerate Kinase; actives 0.043% (n = 380,000); PGK/GAPDH coupled, Kinase-Glo luminescence, 60 min; Potency, µM (doses to about 57.5 µM), for inactives: at the top dose activity change, negative = inhibition, actives largely listed as inhibitors; Phosphoglycerate kinase, glycosomal (Trypanosoma brucei brucei), P07378; AID 602233, 2012; note: potency is the fitted concentration of half-maximal effect; % is set by controls: 0 for no effect and ±100 for the full control effect; nearly all actives have a fitted effect of over 60% in size
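Luminescent ATP detection (Kinase-Glo Plus) follows a 60-minute room-temperature incubation, with wells lacking PGK as controls. Buffer: 100 mM TEA (pH 7.6), 5 mM MgCl2, 0.01% Tween-20. Coupling enzyme GAPDH (100 nM final) supplies unstable 1,3-BPG in-well.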
FEN1 inh: qHTS Assay for the Inhibitors of Human Flap endonuclease 1 (FEN1) | P39748 | Recombinant FEN1 flap cleavage, fluorescence, 15 min | Potency, µM (titrated, usually from 114 µM), for the others: at the top dose activity change, negative = inhibition, usual class: inhibitors | actives 0.35% (n = 390,000) | AID 588795, 2011; note: potency is the fitted concentration of half-maximal effect; % is set by controls: 0 for no effect and ±100 for the full control effect; nearly all actives have a fitted effect of over 65% in size
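Nuclease activity of 10 nM FEN1 was measured after 15 min of room-temperature exposure to titrated compounds, by adding 50 nM flap substrate and reading plates at 0 and 15 min.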
GALK confirm: Confirmation Assay for Inhibitors of Human Galactokinase (GALK). shares compounds with Pol eta inh-1. purified GALK, Kinase-Glo ATP depletion luminescence. Potency, µM (titrated, usually from 115 µM), for the others: at the top dose activity, negative = inhibition, hits mostly inhibitors. AID 2015, 2009. actives 70% (n = 150)
GALK redox cs: Confirmatory Assay for Inhibitors of Human Galactokinase (GALK): Phenol-HRP redox assay counterscreen | actives 40% (n = 150) | shares compounds with Pol eta inh-1 | Phenol red-HRP H2O2 redox cycling, absorbance 600 nm | Potency, µM (top dose mostly 115 µM), for the others: at the highest dose activity change, negative = H2O2 signal, most hits filed as inhibitors | AID 2035, 2009
HEK293 tox: Secondary Assay for Inhibitors of Human Galactokinase (GALK): HEK-293 Cell Viability Assay | Potency, µM (doses to about 46.1 µM), for the others: top-dose activity change, negative = cytotoxicity, actives largely listed as inhibitors | HEK-293 viability, ATP luminescence (CellTiter-Glo), 24/48 h | actives 10% (n = 170) | shares compounds with Pol eta inh-1; note: potency is the fitted concentration of half-maximal effect; % is set by controls: 0 for no effect and ±100 for the full control effect
Pol kappa inh-2: qHTS for Inhibitors of Polymerase Kappa: Confirmatory Assay for Cherry-picked Compounds | shares compounds with Pol eta inh-1 | purified Pol-kappa, fluorescent strand-displacement substrate | Potency, µM, most hits filed as inhibitors | actives 76% (n = 920); note: potency is the fitted concentration of half-maximal effect
Pol eta inh-2: qHTS for Inhibitors of Polymerase Eta: Confirmatory Assay for Cherry-picked Compounds. Pol eta primer extension, TAMRA/BHQ fluorescence, 10 min. Potency, µM, usual class: inhibitors. actives 64% (n = 2,600). shares compounds with Pol eta inh-1; note: potency is the fitted concentration of half-maximal effect
* marks the source's active call; other numbers are inactive results; i = inactive; ? = inconclusive; · = no result given; [ ] = remark or other dose. Rows were chosen to be rich in hits. Some 2.4% of all compounds tested hit in one or more screens of this group. Calls come from the whole dose curve; as a rule, active = well fitted curve in the direction sought with a large enough effect; inconclusive = small, poorly fitted or top-dose-only effect, or another doubt; inactive = no such curve, though single readings can be large; an effect the other way counts as inactive or inconclusive.

SMILES | Pol kappa inh-1 | POLI inh | POLB inh | Pol eta inh-1 | Tb PGK inh | FEN1 inh | Pol kappa inh-2 | Pol eta inh-2 | others
N#C/C(=C\c1ccc(-c2ccc(Cl)c(C(=O)O)c2)o1)c1nc2ccccc2[nH]1 | -24.9% | 22.4µM* | ? | 22.4µM* | ? | -33.1% | · | 60.1*
Cc1nc2ccc(-c3nc4ccc(N)cc4[nH]3)cc2[nH]1 | 50.1µM* | 17.8µM* | 12.6µM* | ? | -4.4% | 35.5µM* | ? | ·
Cc1ccc(N2C(=O)/C(=C/c3cccnc3)SC2=S)cc1 | -5.6% | 188.9% | 47.1% | -13.8% | 6.6% | 3.5% | · | ·
CCCCNC(=O)c1ccc2nc(-c3ccco3)c(-c3ccco3)nc2c1 | 8.91µM* | ? | 20µM* | 14.1µM* | -8.0% | 39.8µM* | 21.2* | ?
CCOC(=O)Cc1nnc(NC(=O)CSc2nnc3c(n2)[nH]c2ccccc23)s1 | 79.4µM* | 25.1µM* | 17.8µM* | 20µM* | -0.3% | -19.6% | · | 42.6*
COC(=O)c1cc2c([nH]c1=O)CC(c1ccccc1)CC2=O (stereo unspecified) | 5.7% | 10.2% | · | · | · | -15.3% | · | ·
N#Cc1c(NC(=O)c2ccc(Br)o2)n(-c2ccccc2)c2nc3ccccc3nc12 | -4.9% | 10µM* | -1.3% | 35.5µM* | -6.0% | -17.7% | · | · | GALK confirm=26.6µM*;GALK redox cs=5.3µM*;HEK293 tox=-12.0%
COc1ccc(C2CC(=O)N3CN(c4ccc(C)c(Cl)c4)CSC3=C2C#N)cc1 (stereo unspecified) | 0.0% | ? | ? | -7.7% | -6.9% | -30.6% | · | ·
COc1ccc(-c2noc(-c3nnn(-c4cc(C)ccc4C)c3N)n2)cc1 | -7.7% | -2.1% | 37.9% | -18.4% | -1.0% | -20.1% | · | ·
CS(=O)(=O)N1Cc2ccccc2CC1C(=O)OCC(=O)NCc1ccccc1 (stereo unspecified) | ? | 79.4µM* | · | 15.8µM* | -8.5% | -8.3% | · | ?
Cc1c(Cl)cnn1CC(=O)NC1C(=O)N2C(C(=O)O)=C(CSc3nnnn3C)CSC12 (stereo unspecified) | ? | ? | 20µM* | 22.4µM* | -29.2% | -20.9% | · | 42.6*
Cc1ccc(-c2nnc(SCCC(=O)Nc3ccccc3)n2C)cc1 | 12.2% | 23.2% | · | · | · | -3.5% | · | ·
O=C1/C(=C\c2ccccn2)SC(=S)N1c1ccc(S(=O)(=O)Nc2nccs2)cc1 | ? | ? | ? | 17.8µM* | -14.7% | ? | · | 84.9*
CS(=O)(=O)N1CC(C(=O)O)Oc2ccc(CC(=O)O)cc21 (stereo unspecified) | -34.4% | ? | ? | 17.8µM* | ? | -1.4% | · | 30.1*
COc1ccc(Cl)cc1NC(=O)c1c(NCc2ccc(C)o2)sc2c1CCCC2 | -9.1%[60.1 µM] | ? | 1.8% | 50.1µM* | -1.8% | -4.4% | · | ?
CCOc1ccccc1CNc1ncnc2c1nc1n2CCCC1 | -5.8% | 10.9% | 29.4% | -8.2% | 2.1% | -6.5% | · | ·
CCc1ccccc1NC(=O)c1nn(-c2ccc(C)cc2)c(=O)c2c1c1ccccc1n2C | -8.5% | ? | -24.4% | 0.9% | -3.6% | 5.2% | · | ·
O=C(O)c1cccc(Cn2c(Cl)c(/C=N/Nc3ccccc3)sc2=O)c1 | ? | ? | -3.9% | 44.7µM* | 3.1% | -6.3% | · | ?
Cc1ccc(C(=O)c2cn(CC(=O)NCc3ccccc3Cl)c3nc(C)ccc3c2=O)cc1 | -5.1% | 6.7% | ? | -4.7% | 0.4% | -4.5% | · | ·
N#C/C(=C\c1ccc(C(=O)O)cc1)c1nc2sc3c(c2c(=O)[nH]1)CCCC3 | ? | ? | 50.1µM* | 20µM* | ? | ? | · | 30.1*
NC(=O)c1c(NC(=O)C2c3ccccc3Oc3ccccc32)sc2c1CCCCC2 | -28.3% | ? | 44.7µM* | 35.5µM* | -6.2% | 2.4% | · | ?
CCN(CC(=O)Nc1ccc(NC(C)=O)cc1)C(=O)CSc1ncnc2sc(C)c(C)c12 | -18.1% | ? | · | ? | -6.5% | -29.2% | · | ?
O=C1NC(=S)SC1=C1CCCC1 | 14.1µM* | ? | 22.4µM* | 20µM* | -11.7% | 79.4µM* | · | ?
CCCC[C@@H]1CNCCN1CCc1cccc(F)c1 | 17.3% | -16.2% | · | -7.3% | -6.0% | 1.6% | · | ·
